# According to PubChem BioAssay (NCATS):
# Where “and” joins values, the source holds several entries; their conditions need not be identical. Equal values may be shown once. Unmarked numbers belong to inactive results. Records with an inconclusive call do not appear. Entries that show only a call come without a potency. Calls of active or inactive are those of the source. Unless noted, the call rests on the fitted dose curve; in most records, active means well fitted curve in the direction sought with a large enough effect; inconclusive means small, poorly fitted or top-dose-only effect, or another doubt; inactive means no such curve, though single readings can be large; an effect the other way counts as inactive or inconclusive.
# Legend:
# [1] = Cell Viability - Jurkat (AID 426;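 active means dose-dependent loss of cell ATP signal giving a full or clear fitted curve, ranked by lower potency value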; further: potency means the concentration at half of the fitted maximal effect); settings: qHTS
# Procedure, shortened: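 Jurkat (clone E6-1, human T-cell leukemia) cells, 5000/well in complete medium, were exposed to compound for 40 hr at 37 °C. Viability was read as intracellular ATP by CellTiter-Glo luminescence; AC50 came from Hill fits of concentration-response data.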
# [2] = Cell Viability - NIH 3T3 (AID 541); settings: NIH 3T3 cell viability, qHTS; activity change, negative = cytotoxicity: at 92.2 µM (top of the series); further: nearly all actives have a fitted effect of over 25% in size; further: potency means the concentration at half of the fitted maximal effect
# Procedure, shortened: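 NIH 3T3 mouse embryo fibroblasts (1000 cells/well) were plated in complete medium and treated with compound for 40 hr at 37 °C. Viability was read as intracellular ATP by CellTiter-Glo luminescence; AC50 values came from Hill-equation fits of concentration-response data.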
# [3] = Cellular Toxicity (caspase-3) MRC-5 (AID 659); settings: MRC-5 cells, luminescence, normalized: DMSO 0%, 10 µM staurosporine 100%; series mostly up to 91.7 µM
# Procedure, shortened: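 Luminescence from caspase-cleaved aminoluciferin substrate (Caspase-Glo 3/7, 1 hr RT) reports caspase 3/7 activity in MRC-5 lung fibroblasts after 16 hr compound exposure. Normalized to DMSO basal and 10 uM staurosporine as 100%; AC50 from Hill fits.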
# [4] = Cellular Toxicity (caspase-3) NIH 3T3 (AID 666); settings: NIH 3T3 caspase-3 activation, apoptosis/toxicity; series mostly up to 92.2 µM;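 further: caspase signal read after 16 h compound exposure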
# Procedure, shortened: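 Mouse NIH 3T3 fibroblasts (1000 cells/well) were treated with compound for 16 hr at 37°C in complete medium; caspase-3/7 activity was read by Caspase-Glo luminescence. Normalized to DMSO and 100 uM tamoxifen; AC50 from Hill fits.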
# [5] = MultiTox-Fluor Cytotoxicity Assay - LYMP1-001 - Dead Cells (AID 946); settings: LYMP1-001 lymphoblastoid cells, dead-cell protease fluorescence; series mostly up to 92.2 µM
# Procedure, shortened: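 AC50 from Hill fit of concentration-response; data normalized to DMSO (basal) and 15 uM tetraoctylammonium bromide (100%). LYMP1-001 lymphoblastoid cells, 2500/well, 16 hr compound at 37 C; dead-cell protease fluorescence, Ex/Em 485/520.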
# [6] = MultiTox-Fluor Cytotoxicity Assay - LYMP1-002 - Live Cells (AID 955); settings: LYMP1-002 lymphoblastoid live-cell protease fluorescence viability; series mostly up to 46.1 µM
# Procedure, shortened: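 Human lymphoblastoid LYMP1-002 cells, 2500/well in complete medium, rested 5 hr at 37 C, then exposed to compounds for 16 hr at 37 C. Live-cell protease cleavage of GF-AFC read by fluorescence (Ex/Em 405/510) after 60 min at room temperature; AC50 from Hill fits.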
# [7] = Cell Viability - LYMP1-003 - Assay at 24 hr (AID 963); settings: LYMP1-003 lymphoblastoid cell viability; series mostly up to 92.2 µM
# Procedure, shortened: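 Human lymphoblastoid LYMP1-003 cells (2500/well) were rested 5 hr at 37 C, then exposed to compounds in complete medium for 24 hr at 37 C. Cellular ATP was quantified by CellTiter-Glo luminescence, and AC50 values came from Hill fits of concentration-response data.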
# [8] = Cell Viability - LYMP2-015 (AID 971); settings: LYMP2-015 lymphoblastoid cell viability; series mostly up to 92.2 µM; further: nearly all actives have a fitted effect of over 55% in size
# Procedure, shortened: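 Human lymphoblastoid cells (2500/well) in complete medium were preincubated 5 hr at 37 C, then compound-treated 24 hr at 37 C. Intracellular ATP was read by CellTiter-Glo luminescence after 30 min at room temperature; AC50 came from Hill-equation concentration-response fits.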
# [9] = Cell Viability - LYMP2-016 (AID 984); settings: LYMP2-016 lymphoblastoid cell viability, qHTS; series mostly up to 92.2 µM; further: nearly all actives have a fitted effect of over 55% in size
# Procedure, shortened: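 Cells were seeded at 2500 per well and rested 5 hr before a 24 hr compound exposure at 37 C. Viability was then gauged as cellular ATP by luciferase luminescence, with AC50 values fitted to the Hill equation.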
# [10] = Cell Viability - LYMP2-024 (AID 988); settings: LYMP2-024 lymphoblastoid cell viability; series mostly up to 92.2 µM; further: nearly all actives have a fitted effect of over 60% in size
# Procedure, shortened: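 Human lymphoblastoid cells (2500/well) in complete medium were preincubated 5 hr at 37 C, then exposed to compounds for 24 hr at 37 C. Intracellular ATP was read by CellTiter-Glo luminescence; AC50 from Hill-equation fits of concentration-response data.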
# [11] = Cell Viability - LYMP1-002 - Assay at 24 hr (AID 993); settings: LYMP1-002 lymphoblastoid cells viability; series mostly up to 92.2 µM
# Procedure, shortened: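 Human lymphoblastoid LYMP1-002 cells, 2500/well in complete medium, were treated with compounds for 24 h at 37 C; intracellular ATP was read by CellTiter-Glo luminescence. AC50 values came from Hill-equation fits of qHTS concentration-response data.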
# [12] = molecular target: Vitamin D3 receptor (Homo sapiens) (UniProt P11473); test: qHTS assay for small molecule agonists of vitamin D receptor signaling (AID 588543; calls by dose curve); settings: HEK293T VDR-UAS-bla, beta-lactamase ratio, 16 h; series mostly up to 76.8 µM
# Chain of Vitamin D3 receptor (Homo sapiens) (P11473 whole entry, looked up): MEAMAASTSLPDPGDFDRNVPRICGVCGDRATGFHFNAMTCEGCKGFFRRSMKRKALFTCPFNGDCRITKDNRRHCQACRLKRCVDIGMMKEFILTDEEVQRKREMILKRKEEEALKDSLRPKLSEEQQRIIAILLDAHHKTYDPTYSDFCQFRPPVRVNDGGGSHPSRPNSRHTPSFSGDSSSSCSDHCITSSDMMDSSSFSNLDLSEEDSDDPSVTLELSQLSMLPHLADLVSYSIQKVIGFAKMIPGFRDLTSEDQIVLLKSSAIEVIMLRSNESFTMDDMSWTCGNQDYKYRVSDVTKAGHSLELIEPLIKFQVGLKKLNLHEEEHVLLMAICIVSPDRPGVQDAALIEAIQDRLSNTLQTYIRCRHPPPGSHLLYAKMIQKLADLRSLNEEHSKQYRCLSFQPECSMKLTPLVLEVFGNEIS
# Procedure, shortened: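 Reporter cells (HEK293T, VDR-UAS-bla) were seeded in medium with 2% charcoal-stripped serum and incubated 5 h, then compounds in concentration series were added for 16 h at 37 °C. Stimulation was scaled between DMSO basal and 50 nM 1α,25-dihydroxyvitamin D3.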
# [13] = qHTS assay for small molecule disruptors of the mitochondrial membrane potential - 5 hr assay (AID 651755; calls by dose curve; further: nearly all actives have a fitted effect of over 40% in size); settings: JC-1-type ratio dye; series mostly up to 92.2 µM
# Procedure, shortened: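 HepG2 cells, attached overnight at 37C, were exposed to compound or DMSO for 5 hr at 37C, 5% CO2. Mito-MPS dye was then added for 30 min, and fluorescence read at 490/535 nm (monomers) and 540/590 nm (aggregates).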
# [14] = molecular target: Peroxisome proliferator-activated receptor alpha (Homo sapiens) (UniProt Q07869); test: qHTS assay for small molecule agonists of the peroxisome proliferator-activated receptor alpha (PPARalpha) signaling pathway (AID 651778); settings: PathHunter PPARalpha complementation, chemiluminescence, 6 h; active compounds read high
# Chain of Peroxisome proliferator-activated receptor alpha (Homo sapiens) (Q07869 whole entry, looked up): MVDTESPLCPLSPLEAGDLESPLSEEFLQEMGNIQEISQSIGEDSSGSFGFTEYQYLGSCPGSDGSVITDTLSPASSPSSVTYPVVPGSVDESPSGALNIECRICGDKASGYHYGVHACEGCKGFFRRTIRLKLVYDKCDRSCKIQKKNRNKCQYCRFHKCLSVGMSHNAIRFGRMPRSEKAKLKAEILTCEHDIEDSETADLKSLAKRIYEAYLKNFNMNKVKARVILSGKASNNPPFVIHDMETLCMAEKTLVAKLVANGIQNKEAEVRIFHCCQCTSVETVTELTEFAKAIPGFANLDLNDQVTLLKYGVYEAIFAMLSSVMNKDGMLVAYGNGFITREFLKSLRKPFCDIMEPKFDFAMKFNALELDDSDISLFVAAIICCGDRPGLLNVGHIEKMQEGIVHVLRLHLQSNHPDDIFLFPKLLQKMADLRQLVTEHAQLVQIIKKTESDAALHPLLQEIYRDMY
# Procedure, shortened: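 Cells plated at 2,000/well and held overnight at 37 C, 5% CO2, then compound added by pin tool for 6 hr; after PathHunter detection reagent and 60 min at room temperature, chemiluminescence from enzyme complementation was read.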
# [15] = molecular target: Nuclear receptor ROR-gamma (Homo sapiens) (UniProt P51449); test: qHTS assay for small molecule antagonists of the retinoid-related orphan receptor gamma (ROR-gamma) signaling pathway (AID 651802); settings: ROR-gamma antagonist cell reporter assay; series mostly up to 92.2 µM; further: nearly all actives have a fitted effect of over 60% in size; further: potency means the concentration at half of the fitted maximal effect
# Chain of Nuclear receptor ROR-gamma (Homo sapiens) (P51449 whole entry, looked up): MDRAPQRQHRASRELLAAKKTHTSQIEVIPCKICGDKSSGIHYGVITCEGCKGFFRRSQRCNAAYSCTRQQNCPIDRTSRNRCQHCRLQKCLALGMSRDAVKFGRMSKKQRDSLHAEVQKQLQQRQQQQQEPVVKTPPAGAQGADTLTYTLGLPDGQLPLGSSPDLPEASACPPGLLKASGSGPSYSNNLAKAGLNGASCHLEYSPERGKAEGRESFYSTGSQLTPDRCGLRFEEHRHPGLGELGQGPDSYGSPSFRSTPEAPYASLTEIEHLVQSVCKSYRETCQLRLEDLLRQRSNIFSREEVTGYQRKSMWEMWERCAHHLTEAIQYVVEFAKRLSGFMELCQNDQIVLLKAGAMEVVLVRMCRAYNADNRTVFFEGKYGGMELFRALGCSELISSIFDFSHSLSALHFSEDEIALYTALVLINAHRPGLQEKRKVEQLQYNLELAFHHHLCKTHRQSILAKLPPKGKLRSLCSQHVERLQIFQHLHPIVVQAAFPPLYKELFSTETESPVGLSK
# Procedure, shortened: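 CHO cells carrying TET-inducible ROR-gamma and an ROR response element–luciferase reporter were exposed to compound, then induced with doxycycline. After 16hr at 37C, luminescence was read; lower signal indicates antagonism.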
# [16] = qHTS assay for small molecule antagonists of the retinoid-related orphan receptor gamma (ROR-gamma) signaling pathway - cell viability counter screen (AID 720652; active means well fitted curve in the direction sought with a large enough effect in the repeat runs; an effect the other way counts as inactive or inconclusive;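 further: compound exposure lasted 16 hr before ATP read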); settings: RORgamma reporter cell line viability counter screen; series mostly up to 92.2 µM
# Procedure, shortened: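 Counter screen in CHO cells carrying TET-inducible ROR-gamma and an ROR response element-luciferase reporter; cells plated 5 hr, compound pinned, doxycycline added, then 16 hr at 37 C. Viability read as intracellular ATP by CellTiter-Glo luminescence.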
# [17] = qHTS assay for small molecule agonists of the antioxidant response element (ARE) signaling pathway measured by Nrf2-dependant transcriptional activity - cell viability counter screen (AID 720653; active means well fitted curve in the direction sought with a large enough effect in the repeat runs; an effect the other way counts as inactive or inconclusive); settings: ARE-bla HepG2 viability, CellTiter-Glo ATP luminescence, 16 h; active compounds read low
# Procedure, shortened: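 ARE-bla HepG2 cells (2,000/well) rested 5 hrs at 37C/5% CO2, then exposed to compounds in DMSO for 16 hrs. Viability was read in the same wells as intracellular ATP by luminescence, 30 min at room temperature after reagent addition.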
# [18] = qHTS assay for cell viability of the p53RE-bla HCT-116 cell line (AID 743292); settings: p53RE-bla HCT-116 viability, ATP luminescence, 16 h; series mostly up to 95 µM; further: nearly all actives have a fitted effect of over 55% in size
# Procedure, shortened: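 Readout: CellTiter-Glo luminescence after 30 min RT. Treatment: compounds in DMSO, 16 h, 37 C. Cells: CellSensor p53RE-bla HCT-116, 4,000/well, preincubated 5 h.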
# [19] = molecular target: Nuclear receptor subfamily 1 group I member 2 (Rattus norvegicus) (UniProt Q9R1A7); test: qHTS assay for small molecule activators of the rat pregnane X receptor (rPXR) signaling pathway (AID 651751; call rule not given here); settings: rPXR reporter cells, luciferase (One-Glo), 24 h
# Chain of Nuclear receptor subfamily 1 group I member 2 (Rattus norvegicus) (Q9R1A7 whole entry, looked up): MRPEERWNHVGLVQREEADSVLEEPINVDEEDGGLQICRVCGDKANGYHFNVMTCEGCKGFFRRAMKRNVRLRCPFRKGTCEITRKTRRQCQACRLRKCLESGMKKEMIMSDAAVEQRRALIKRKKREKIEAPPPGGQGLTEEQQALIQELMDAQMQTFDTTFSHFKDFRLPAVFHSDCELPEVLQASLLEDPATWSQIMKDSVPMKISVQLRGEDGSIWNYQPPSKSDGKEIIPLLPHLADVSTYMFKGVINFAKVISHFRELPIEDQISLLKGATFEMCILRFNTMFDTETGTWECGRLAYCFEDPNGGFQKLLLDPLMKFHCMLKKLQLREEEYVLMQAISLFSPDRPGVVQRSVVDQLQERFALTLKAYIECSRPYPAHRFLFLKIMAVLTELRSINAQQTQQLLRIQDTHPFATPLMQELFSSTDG
# [20] = Cell Viability - Mesenchymal (AID 546); settings: mesenchymal cells viability, qHTS; series mostly up to 91.7 µM;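 further: cells exposed to compound for 40 hours before reading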
# Procedure, shortened: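 Normal human renal glomerulus-derived kidney mesenchymal cells, 1000 per well in complete medium, were treated with compounds for 40 hr at 37 °C. Viability was read as intracellular ATP by CellTiter-Glo luminescence; AC50 values came from Hill-equation fits of qHTS concentration-response data.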
Structure (SMILES),Potency [1],Potency [2],outcome [3],Potency [4],outcome [5],outcome [6],outcome [7],Potency [8],Potency [9],Potency [10],Potency [11],outcome [12],Potency [13],max response [14],Potency [15],Potency [16],max response [17],Potency [18],max response [19],Potency [20]
Cc1cnc[nH]1,> 92 µM,inactive,inactive,inactive,inactive,inactive,inactive,inactive,inactive,inactive,inactive,inactive,inactive,-0.863%,inactive,inactive,-3.19%,inactive,-5.24%,–
Nc1cccc(Cl)c1,> 92 µM,inactive,inactive,inactive,inactive,inactive,–,inactive,inactive,–,inactive,inactive,inactive,0.632%,inactive,inactive,2.22%,inactive,1.89%,inactive
O=C(O)C(Cl)Br (configuration not stated),> 92 µM,inactive,inactive,inactive,inactive,inactive,inactive,inactive,inactive,inactive,–,inactive,inactive,-0.46%,inactive,inactive,3.95%,inactive,-1.1%,–
CC(=O)[O-].CC(=O)[O-].CC(=O)[O-].[Cr+3],> 92 µM,inactive,inactive,inactive,inactive,inactive,inactive,–,inactive,inactive,inactive,–,inactive,-3.23%,–,inactive,–,inactive,–,inactive
C[N+](=O)[O-],> 92 µM,inactive,inactive,inactive,inactive,–,inactive,inactive,inactive,inactive,inactive,inactive,inactive,-2.13%,inactive,inactive,-1.82%,inactive,–,inactive
c1ccoc1,> 92 µM,inactive,inactive,inactive,inactive,–,inactive,–,inactive,inactive,inactive,inactive,inactive,0.928%,–,inactive,–,–,3.47%,inactive
Nc1ccccc1-c1ccccc1,> 92 µM,–,inactive,inactive,inactive,inactive,inactive,inactive,inactive,inactive,inactive,inactive,–,-2.98%,inactive,inactive,–,inactive,0.403%,inactive
N#CCBr,> 92 µM,10 µM (active),inactive,–,inactive,inactive,inactive,inactive,inactive,inactive,inactive,–,inactive,-0.274%,inactive,–,-10.6%,inactive,-1.93%,inactive
CC[N+](=O)[O-],> 92 µM,inactive,–,inactive,inactive,inactive,inactive,inactive,inactive,inactive,inactive,inactive,inactive,1.55%,inactive,inactive,–,–,-6.68%,inactive
CCBr,> 92 µM,inactive,inactive,–,inactive,inactive,inactive,inactive,inactive,inactive,inactive,inactive,inactive,-2.39%,inactive,inactive,-4.15%,–,4.52%,–
Oc1cc(Cl)c(Cl)c(Cl)c1Cl,54.1 µM (active),–,–,inactive,inactive,–,inactive,–,inactive,inactive,inactive,–,–,0.278%,23.7 µM (active),–,–,inactive,-6.73%,–
CCOC(=O)CC(SP(=O)(OC)OC)C(=O)OCC (configuration not stated),> 92 µM,inactive,inactive,inactive,inactive,inactive,inactive,inactive,–,inactive,inactive,–,inactive,-2.03% and -3.38%,–,inactive,0.403% and 18.9%,inactive,-7.84% and -3.31%,–
ClCCOCOCCCl,> 92 µM,inactive,inactive,inactive,inactive,inactive,inactive,inactive,inactive,inactive,inactive,inactive,inactive,-0.0658%,inactive,inactive,-12.6%,inactive,0.986%,inactive
OCCOCCO,> 92 µM,inactive,inactive,inactive,inactive,inactive,inactive,inactive,inactive,inactive,inactive,inactive,inactive,-3.41%,inactive,inactive,-0.406%,–,3.46%,inactive
